AC50 and outcome data for 20 compounds are collected here from PubChem BioAssay (EPA / NIEHS).

Values joined by “and” are separate entries in the source; they are usually repeats but may differ in a detail not shown here. Identical values can stand only once. Results filed as inconclusive are left out. Active and inactive are the calls of the source. The calls were made as follows: active = hit-call score of the fitted dose curve at least 0.9, where 1 is the maximum; inconclusive = response in the unintended direction; inactive = score below 0.9.

Test [1] addresses human Tropomyosin Receptor Kinase A (TRKA), NTRK1 (gene 4914) (UniProt P04629). Nature of the test: NVS_ENZ_hTrkA: NovaScreen (NVS) Enzymatic Assay for human Tropomyosin Receptor Kinase A (TRKA) (AID 2283224). Summed up: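 Compounds were screened at 25 uM in duplicate, then concentration series to a 50 uM top for those meeting threshold (e.g. 30% inhibition). Enzyme was recombinant human TrkA, incubated 1 h. Product formation was quantified by fluorescence after mobility-shift separation.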

Test [2] deals with human Vascular Endothelial Growth Factor Receptor 1 (VEGFR1), FLT1 (gene 2321) (UniProt P17948). The test can be described thus: NVS_ENZ_hVEGFR1: NovaScreen (NVS) Enzymatic Assay for human Vascular Endothelial Growth Factor Receptor 1 (VEGFR1) (AID 2283226). Put shortly: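 Kinase activity of recombinant human VEGFR1 was read by fluorescence after electrophoretic separation of product from substrate, 1 h post-dosing; initial duplicate single-point testing at 25 uM, followed by concentration-series follow-up, with DMSO as baseline.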

The target in test [3] is human Vascular Endothelial Growth Factor Receptor 3 (VEGFR3), FLT4 (gene 2324) (UniProt P35916). Nature of the test: NVS_ENZ_hVEGFR3: NovaScreen (NVS) Enzymatic Assay for human Vascular Endothelial Growth Factor Receptor 3 (VEGFR3) (AID 2283229). Put shortly: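 Chemicals first run in duplicate at 25 uM, with actives re-tested in concentration series to a top of 50 uM. Recombinant VEGFR3 activity measured after 1 h via fluorescence with mobility-shift product separation; inhibition fitted relative to DMSO.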
Chain of human Vascular Endothelial Growth Factor Receptor 3 (VEGFR3), FLT4 (gene 2324) (P35916 whole entry, looked up): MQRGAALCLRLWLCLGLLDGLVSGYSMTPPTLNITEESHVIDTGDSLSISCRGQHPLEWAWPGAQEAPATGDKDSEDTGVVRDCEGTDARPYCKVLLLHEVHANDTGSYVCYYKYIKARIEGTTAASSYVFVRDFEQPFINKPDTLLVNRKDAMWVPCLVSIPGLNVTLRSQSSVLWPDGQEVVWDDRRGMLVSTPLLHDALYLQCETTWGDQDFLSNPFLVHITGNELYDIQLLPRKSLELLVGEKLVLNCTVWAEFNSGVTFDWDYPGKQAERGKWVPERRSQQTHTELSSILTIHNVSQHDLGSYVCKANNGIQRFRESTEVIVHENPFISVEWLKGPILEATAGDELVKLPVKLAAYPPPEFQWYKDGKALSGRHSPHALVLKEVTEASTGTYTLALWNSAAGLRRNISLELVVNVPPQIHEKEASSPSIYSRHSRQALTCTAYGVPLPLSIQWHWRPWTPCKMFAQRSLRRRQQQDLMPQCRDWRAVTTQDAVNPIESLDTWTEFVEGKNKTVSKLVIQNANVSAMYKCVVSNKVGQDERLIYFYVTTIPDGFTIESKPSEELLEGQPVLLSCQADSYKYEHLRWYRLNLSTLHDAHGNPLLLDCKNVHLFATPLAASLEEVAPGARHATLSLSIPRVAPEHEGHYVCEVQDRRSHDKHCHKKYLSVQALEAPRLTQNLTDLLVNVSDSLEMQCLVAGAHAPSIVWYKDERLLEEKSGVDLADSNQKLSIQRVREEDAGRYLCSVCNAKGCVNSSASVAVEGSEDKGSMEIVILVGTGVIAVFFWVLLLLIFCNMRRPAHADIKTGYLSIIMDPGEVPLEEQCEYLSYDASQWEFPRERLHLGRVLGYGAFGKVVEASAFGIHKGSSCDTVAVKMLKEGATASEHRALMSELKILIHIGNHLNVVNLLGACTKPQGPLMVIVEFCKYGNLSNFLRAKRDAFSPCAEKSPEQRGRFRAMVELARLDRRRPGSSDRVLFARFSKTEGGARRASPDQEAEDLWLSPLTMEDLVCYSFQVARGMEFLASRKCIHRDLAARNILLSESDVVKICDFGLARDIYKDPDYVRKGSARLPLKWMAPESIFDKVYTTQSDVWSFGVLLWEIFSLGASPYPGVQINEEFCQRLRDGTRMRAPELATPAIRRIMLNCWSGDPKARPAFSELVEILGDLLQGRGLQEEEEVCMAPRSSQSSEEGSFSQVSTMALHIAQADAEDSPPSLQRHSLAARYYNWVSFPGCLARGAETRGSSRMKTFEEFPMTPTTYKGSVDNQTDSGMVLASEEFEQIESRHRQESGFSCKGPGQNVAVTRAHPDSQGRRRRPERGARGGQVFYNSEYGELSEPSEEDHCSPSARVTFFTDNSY

For test [4], the target named is human Vascular Endothelial Growth Factor Receptor 2 (VEGFR2), KDR (gene 3791) (UniProt P35968). The test can be described thus: NVS_ENZ_hVEGFR2: NovaScreen (NVS) Enzymatic Assay for human Vascular Endothelial Growth Factor Receptor 2 (VEGFR2) (AID 2283230). Here is the method: (§1) NVS_ENZ_hVEGFR2 is a biochemical, single-readout assay that uses extracted gene-proteins in a cell-free assay. Measurements were taken 1 hour after chemical dosing in a 384-well plate.NVS_ENZ_hVEGFR2 is one of one assay component(s) measured or calculated from the NVS_ENZ_hVEGFR2 assay. It is designed to make measurements of enzyme activity, a form of enzyme reporter, as detected with fluorescence intensity signals by Fluorescence and electrophoretic mobility shift technology.Data from the assay component NVS_ENZ_hVEGFR2 was analyzed into 1 assay endpoint. This assay endpoint, NVS_ENZ_hVEGFR2, was analyzed in the positive analysis fitting direction relative to DMSO as the negative control and baseline of activity. Using a type of enzyme reporter, loss-of-signal activity can be used to understand changes in the enzymatic activity as they relate to the gene KDR. Furthermore, this assay endpoint can be referred to as a primary readout, because this assay has produced multiple assay endpoints where this one serves a enzymatic activity function. To generalize the intended target to other relatable targets, this assay endpoint is annotated to the kinase intended target family, where the subfamily is receptor tyrosine kinase.
Chain of human Vascular Endothelial Growth Factor Receptor 2 (VEGFR2), KDR (gene 3791) (P35968 whole entry, looked up): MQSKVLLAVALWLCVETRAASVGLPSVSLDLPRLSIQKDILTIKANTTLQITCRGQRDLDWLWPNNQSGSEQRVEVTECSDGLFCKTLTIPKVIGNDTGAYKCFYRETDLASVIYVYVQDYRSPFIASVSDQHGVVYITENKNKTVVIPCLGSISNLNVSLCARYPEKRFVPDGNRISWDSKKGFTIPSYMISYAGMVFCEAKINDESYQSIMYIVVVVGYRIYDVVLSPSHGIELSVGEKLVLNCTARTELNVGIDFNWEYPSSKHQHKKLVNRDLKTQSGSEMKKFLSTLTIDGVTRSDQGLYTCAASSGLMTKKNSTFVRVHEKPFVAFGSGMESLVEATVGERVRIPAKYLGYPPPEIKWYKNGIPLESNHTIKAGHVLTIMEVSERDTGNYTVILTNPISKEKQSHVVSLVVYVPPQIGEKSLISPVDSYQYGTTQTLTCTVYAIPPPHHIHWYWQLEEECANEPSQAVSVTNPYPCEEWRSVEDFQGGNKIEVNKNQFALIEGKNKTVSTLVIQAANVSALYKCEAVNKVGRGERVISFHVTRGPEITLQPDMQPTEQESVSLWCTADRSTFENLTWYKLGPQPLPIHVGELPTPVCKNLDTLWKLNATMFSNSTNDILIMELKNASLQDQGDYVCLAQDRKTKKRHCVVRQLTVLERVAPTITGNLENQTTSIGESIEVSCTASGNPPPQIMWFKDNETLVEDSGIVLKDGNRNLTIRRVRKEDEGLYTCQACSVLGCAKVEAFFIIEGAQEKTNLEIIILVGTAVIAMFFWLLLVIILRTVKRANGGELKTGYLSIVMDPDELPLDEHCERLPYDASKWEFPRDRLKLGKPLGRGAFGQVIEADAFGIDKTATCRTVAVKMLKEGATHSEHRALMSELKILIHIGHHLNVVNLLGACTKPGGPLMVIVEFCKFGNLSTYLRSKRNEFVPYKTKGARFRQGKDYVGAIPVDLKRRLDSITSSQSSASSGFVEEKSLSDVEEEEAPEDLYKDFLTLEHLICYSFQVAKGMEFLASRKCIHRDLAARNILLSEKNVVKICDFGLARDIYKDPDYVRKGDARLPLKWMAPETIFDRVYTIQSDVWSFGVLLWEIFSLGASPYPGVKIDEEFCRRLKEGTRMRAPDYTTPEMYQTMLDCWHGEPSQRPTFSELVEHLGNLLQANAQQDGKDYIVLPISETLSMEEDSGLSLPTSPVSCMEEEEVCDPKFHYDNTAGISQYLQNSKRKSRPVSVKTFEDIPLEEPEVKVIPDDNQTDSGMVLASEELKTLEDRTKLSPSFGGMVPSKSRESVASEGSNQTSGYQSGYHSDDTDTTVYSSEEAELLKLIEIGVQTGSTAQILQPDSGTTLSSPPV
(§2) Binding assays used specific radioligands (tritiated, iodinated) with non-radioactive competitive displacement ligands in agonist or antagonist protocols (as indicated) and various reference compounds and inhibitors to titrate specific binding to receptors and transporters. Most enzyme assays (CYPs, kinases, phosphatases, proteases, HDACs) used recombinant protein and specific substrates (fluorescence mostly, some colorimetric and radioactive) and inhibitors, followed by a biochemical separation of substrate and product. All assays for the biochemical HTS were initially run in duplicate at a single concentration (10 uM for CYP450 assays and 25 uM for all others). Assay-chemical combinations meeting a pre-defined threshold (e.g., 30% inhibition and other criteria defined below) were then run in singleton concentration-response format with maximum concentration of 20 uM for CYPs and 50 uM for all others. Each assay was run with positive and negative controls, and concurrent controls on every plate. The follow-up (secondary) screen tested active chemical-pairs in concentration series, as well as a few additional assays not tested in the primary screen, some selected negative inactives, and several cases re-run in the concentration series for confirmatory purposes.

Test [5] concerns the target sheep Cyclooxygenase-2 (Cox2), PTGS2 (gene 443460) (UniProt P79208). The test can be described thus: NVS_ENZ_oCOX2: NovaScreen (NVS) Enzymatic Assay for sheep Cyclooxygenase-2 (Cox2) (AID 2283231). Put shortly:
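Ovine placental enzyme, cell-free; chemical added, 0.66 h, absorbance (colorimetric). Screen 25 uM in duplicate; ≥threshold hits titrated, top 50 uM. Inhibition = signal loss vs DMSO.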

In test [6] the target is rabbit Imidazoline 2 Central (I2C), CKB (gene 100009085) (UniProt P00567). The test can be described thus: NVS_ENZ_rabI2C: NovaScreen (NVS) Enzymatic Assay for rabbit Imidazoline 2 Central (I2C) (AID 2283228). Put shortly:
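Rabbit brain membranes, cell-free; readout by filter-based scintillation counting 1.5 hours after dosing, loss of signal vs DMSO. Initial duplicate test at 25 uM, then concentration-response with 50 uM top concentration.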

In test [7] the target is rat Acetylcholinesterase (AChE), Ache (gene 83817) (UniProt P37136). The test can be described thus: NVS_ENZ_rAChE: NovaScreen (NVS) Enzymatic Assay for rat Acetylcholinesterase (AChE) (AID 2283233). How it is done:
NVS_ENZ_rAChE is a biochemical, single-readout assay that uses extracted gene-proteins from Rat brain membranes in a tissue-based cell-free assay. Measurements were taken 0.33 hour after chemical dosing in a 96-well plate.NVS_ENZ_rAChE is one of one assay component(s) measured or calculated from the NVS_ENZ_rAChE assay. It is designed to make measurements of enzyme activity, a form of enzyme reporter, as detected with absorbance signals by Colorimetric technology.Data from the assay component NVS_ENZ_rAChE was analyzed into 1 assay endpoint. This assay endpoint, NVS_ENZ_rAChE, was analyzed in the positive analysis fitting direction relative to DMSO as the negative control and baseline of activity. Using a type of enzyme reporter, loss-of-signal activity can be used to understand changes in the enzymatic activity as they relate to the gene Ache. Furthermore, this assay endpoint can be referred to as a primary readout, because this assay has produced multiple assay endpoints where this one serves a enzymatic activity function. To generalize the intended target to other relatable targets, this assay endpoint is annotated to the esterase intended target family, where the subfamily is acetylcholinesterase.
as §2

The target in test [8] is rat Adenylate Cyclase, Forskolin Stimulated, Adcy5 (gene 64532) (UniProt Q04400). Nature of the test: NVS_ENZ_rACFSKBinding: NovaScreen (NVS) Enzymatic Assay for rat Adenylate Cyclase, Forskolin Stimulated (AID 2283232). Put shortly: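 Chemicals were first tested at 25 uM in duplicate, then hits run as concentration series with top concentration 50 uM. Enzyme source was rat forebrain membranes; radiometric filter read-out after 1 h, referenced to DMSO.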

For test [9], the target named is human Sirtuin 3 (SIRT3), SIRT3 (gene 23410) (UniProt Q9NTG7). The test can be described thus: NVS_ENZ_hSIRT3: NovaScreen (NVS) Enzymatic Assay for human Sirtuin 3 (SIRT3) (AID 2283222). Put shortly:
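Cell-free enzyme assay with recombinant protein and fluorescent substrate, product separated by electrophoretic mobility shift; read 1 hour after dosing. Screened in duplicate at 25 uM, then singleton concentration-response up to 50 uM; loss of signal versus DMSO.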

In test [10] the target is human SRC Proto-Oncogene, Non-receptor Tyrosine Kinase (SRC), SRC (gene 6714) (UniProt P12931). The test can be described thus: NVS_ENZ_hSRC: NovaScreen (NVS) Enzymatic Assay for human SRC Proto-Oncogene, Non-receptor Tyrosine Kinase (SRC) (AID 2283223). How it is done:
as §1, with “NVS_ENZ_hSRC” for “NVS_ENZ_hVEGFR2”, “plate.NVS_ENZ_hSRC” for “plate.NVS_ENZ_hVEGFR2”, “NVS_ENZ_hSRC,” for “NVS_ENZ_hVEGFR2,”, “SRC.” for “KDR.”, “non-receptor” for “receptor”, “kinase. […]” for “kinase.”

Chain of rat Acetylcholinesterase (AChE), Ache (gene 83817) (P37136 whole entry, looked up): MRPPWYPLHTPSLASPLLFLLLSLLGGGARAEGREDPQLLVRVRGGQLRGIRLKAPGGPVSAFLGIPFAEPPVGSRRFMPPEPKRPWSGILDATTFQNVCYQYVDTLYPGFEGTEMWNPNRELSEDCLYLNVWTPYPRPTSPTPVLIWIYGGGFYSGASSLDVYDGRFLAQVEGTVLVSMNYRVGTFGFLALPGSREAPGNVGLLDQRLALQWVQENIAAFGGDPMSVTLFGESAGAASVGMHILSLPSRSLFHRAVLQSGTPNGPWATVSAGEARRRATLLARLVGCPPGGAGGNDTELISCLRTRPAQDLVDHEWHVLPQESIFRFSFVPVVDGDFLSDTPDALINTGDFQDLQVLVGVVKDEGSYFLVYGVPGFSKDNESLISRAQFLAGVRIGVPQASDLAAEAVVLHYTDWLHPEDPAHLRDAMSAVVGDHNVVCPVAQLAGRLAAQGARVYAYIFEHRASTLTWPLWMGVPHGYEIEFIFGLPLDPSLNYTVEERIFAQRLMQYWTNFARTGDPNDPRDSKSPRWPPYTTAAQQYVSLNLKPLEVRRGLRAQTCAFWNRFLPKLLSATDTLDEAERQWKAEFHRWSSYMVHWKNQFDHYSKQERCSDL
Chain of human Tropomyosin Receptor Kinase A (TRKA), NTRK1 (gene 4914) (P04629 whole entry, looked up): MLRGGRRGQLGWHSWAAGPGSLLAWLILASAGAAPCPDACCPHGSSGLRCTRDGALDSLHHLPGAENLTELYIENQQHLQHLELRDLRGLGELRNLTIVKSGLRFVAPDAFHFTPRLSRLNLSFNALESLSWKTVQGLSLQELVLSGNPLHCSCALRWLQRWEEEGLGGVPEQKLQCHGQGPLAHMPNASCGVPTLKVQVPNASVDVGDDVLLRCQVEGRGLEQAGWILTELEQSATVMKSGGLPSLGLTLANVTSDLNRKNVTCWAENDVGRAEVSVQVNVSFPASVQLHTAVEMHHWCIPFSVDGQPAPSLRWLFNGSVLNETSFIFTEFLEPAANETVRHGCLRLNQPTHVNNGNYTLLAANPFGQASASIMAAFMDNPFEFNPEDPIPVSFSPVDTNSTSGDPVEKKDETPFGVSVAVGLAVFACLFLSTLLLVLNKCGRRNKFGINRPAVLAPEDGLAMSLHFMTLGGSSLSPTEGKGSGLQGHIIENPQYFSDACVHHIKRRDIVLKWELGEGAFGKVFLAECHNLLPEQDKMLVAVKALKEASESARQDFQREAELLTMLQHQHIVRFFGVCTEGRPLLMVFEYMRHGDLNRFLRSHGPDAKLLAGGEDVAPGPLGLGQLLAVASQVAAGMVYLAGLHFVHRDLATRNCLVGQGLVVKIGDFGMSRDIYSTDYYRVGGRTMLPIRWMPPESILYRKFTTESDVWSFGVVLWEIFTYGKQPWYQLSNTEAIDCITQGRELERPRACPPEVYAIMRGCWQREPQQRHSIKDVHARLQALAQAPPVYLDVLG
Chain of rabbit Imidazoline 2 Central (I2C), CKB (gene 100009085) (P00567 whole entry, looked up): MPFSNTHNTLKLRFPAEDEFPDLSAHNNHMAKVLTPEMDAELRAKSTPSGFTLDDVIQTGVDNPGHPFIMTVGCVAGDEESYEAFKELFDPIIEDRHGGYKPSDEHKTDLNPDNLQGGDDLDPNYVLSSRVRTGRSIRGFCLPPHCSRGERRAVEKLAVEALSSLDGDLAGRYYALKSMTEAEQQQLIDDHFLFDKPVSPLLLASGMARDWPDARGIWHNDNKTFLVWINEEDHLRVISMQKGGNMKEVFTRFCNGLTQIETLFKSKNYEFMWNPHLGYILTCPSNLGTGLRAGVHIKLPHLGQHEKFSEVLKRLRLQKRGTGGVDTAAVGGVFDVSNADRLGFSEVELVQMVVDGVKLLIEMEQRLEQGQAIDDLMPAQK
Chain of human Sirtuin 3 (SIRT3), SIRT3 (gene 23410) (Q9NTG7 whole entry, looked up): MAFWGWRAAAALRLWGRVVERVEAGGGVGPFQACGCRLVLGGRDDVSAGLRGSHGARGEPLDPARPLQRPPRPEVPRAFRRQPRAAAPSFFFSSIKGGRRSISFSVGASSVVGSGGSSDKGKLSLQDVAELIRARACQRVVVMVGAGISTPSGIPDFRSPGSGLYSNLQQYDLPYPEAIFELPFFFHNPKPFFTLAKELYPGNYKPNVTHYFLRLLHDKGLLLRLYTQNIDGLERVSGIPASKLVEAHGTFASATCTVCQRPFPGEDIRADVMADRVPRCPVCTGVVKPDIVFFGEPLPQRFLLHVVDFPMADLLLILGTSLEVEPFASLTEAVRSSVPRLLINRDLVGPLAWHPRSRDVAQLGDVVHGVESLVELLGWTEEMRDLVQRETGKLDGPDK

For `O=S(=O)(O)C(F)(F)C(F)(F)C(F)(F)C(F)(F)C(F)(F)C(F)(F)C(F)(F)C(F)(F)F`, the concentration at half-maximal activity (AC50) in test [1] is 36.5 µM (active) and 28.4 µM (active); in test [2], 11.9 µM (active) and 11.4 µM (active) and 8.57 µM (active); in [3], 7.45 µM (active) and 9.17 µM (active); in test [4] it was 27.2 µM (active) and 43.1 µM (active); in test [5] it was 9.06 µM (active).
In the case of `O=C(Nc1ccccc1)Nc1cnns1`, the outcome in test [6] and in [7] was inactive.
Regarding `O=[N+]([O-])/N=C1\NCCN1Cc1ccc(Cl)nc1`, the AC50 in [6] was 11.4 µM (active).
Consider `Oc1cc(Cl)ccc1Oc1ccc(Cl)cc1Cl`, for which the compound was classed as inactive in test [3], in test [4] and in [8]. For the same compound, the AC50 in test [5] is 18.6 µM (active).
For the compound `N#Cc1c(Cl)c(Cl)c(Cl)c(C#N)c1Cl`, the results for the AC50 in [3] and in test [8] were 38.7 µM (active) and 25 µM (active), respectively. Further, the result in [4] and in test [7] was inactive.
`CCC(C)(C)C(=O)OC1=C(c2ccc(Cl)cc2Cl)C(=O)OC12CCCCC2`: the AC50 in test [9] is 25 µM (active).
Consider `CCCN(CCOc1c(Cl)cc(Cl)cc1Cl)C(=O)n1ccnc1`, for which the outcome in test [9] and in test [6] was inactive.
For `COP(=S)(OC)Oc1ccc([N+](=O)[O-])cc1`, the call in test [7] was inactive.
For `CC(C)(C)C(O)C(Oc1ccc(Cl)cc1)n1cncn1` (configuration not stated), the compound was classed as inactive in test [3] and in test [4].
For the compound `O=[N+]([O-])c1c(Cl)c(Cl)c(Cl)c(Cl)c1Cl`, the call in test [6] was inactive.
Turning to `C#CCN1C(=O)COc2cc(F)c(N3C(=O)C4=C(CCCC4)C3=O)cc21`, in [5], the call was inactive.
As for `CNC(=O)Oc1cccc(N=CN(C)C)c1`, the figures for the half-maximal activity concentration (AC50) in test [6] and in [7] were 0.67 µM (active) and 12 µM (active), respectively.
As for `COP(=S)(OC)Oc1ccc(SC)c(C)c1`, the compound was called inactive in [3].
For the compound `CC[C@H](C)[C@H]1O[C@]2(C=C[C@@H]1C)C[C@@H]1C[C@@H](C/C=C(\C)[C@@H](O[C@H]3C[C@H](OC)[C@@H](O[C@H]4C[C@H](OC)[C@@H](O)[C@H](C)O4)[C@H](C)O3)[C@@H](C)/C=C/C=C3\CO[C@@H]4[C@H](O)C(C)=C[C@@H](C(=O)O1)[C@]34O)O2` (tested in a mixture with another compound), the AC50 was 5.19 µM (active) in test [9] and 8.68 µM (active) in [5]. The outcome in test [4] was inactive.
Consider `COP(=O)(OC)OC=C(Cl)Cl`, for which the AC50 in test [7] was 6.37 µM (active).
Same read-out and setting: with `CC(C)N(C(=O)COc1nnc(C(F)(F)F)s1)c1ccc(F)cc1` the figure was 14.2 µM (active).
Regarding `CCCN(CCC)c1c([N+](=O)[O-])cc(C(F)(F)F)cc1[N+](=O)[O-]`, the result in [5] was inactive.
Turning to `CC(C)(C)C(O)/C(=C\c1ccc(Cl)cc1Cl)n1cncn1` (configuration not stated), in test [1], the compound was classed as inactive.
For the compound `CNC(=O)Oc1ccccc1OC(C)C`, the AC50 in test [7] is 5.05 µM (active).
For `Oc1ccc(Cl)cc1Cc1ccccc1`, the compound was called inactive in test [10]. In test [1], the half-maximal activity concentration (AC50) is 9.39 µM (active).
